High-throughput results deposited in PubChem BioAssay by The Scripps Research Institute Molecular Screening Center.
A selection: hits, their analogues and other compounds. The true share with any hit is near 3.4%.
FBW7 activator: activators of human E3 ligase FBW7 | Q969H0 | AlphaScreen FBW7–phospho-cyclin E peptide binding, activator screen | normalized activity (activation), % at 26.1 µM | 650,000 compounds, 0.13% hits | AID 1259310; in the data active = normalized activity above about 1.9%;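 also: purified mutant Fbw7 with reduced substrate affinity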
Target sequence (Q969H0 whole entry, looked up): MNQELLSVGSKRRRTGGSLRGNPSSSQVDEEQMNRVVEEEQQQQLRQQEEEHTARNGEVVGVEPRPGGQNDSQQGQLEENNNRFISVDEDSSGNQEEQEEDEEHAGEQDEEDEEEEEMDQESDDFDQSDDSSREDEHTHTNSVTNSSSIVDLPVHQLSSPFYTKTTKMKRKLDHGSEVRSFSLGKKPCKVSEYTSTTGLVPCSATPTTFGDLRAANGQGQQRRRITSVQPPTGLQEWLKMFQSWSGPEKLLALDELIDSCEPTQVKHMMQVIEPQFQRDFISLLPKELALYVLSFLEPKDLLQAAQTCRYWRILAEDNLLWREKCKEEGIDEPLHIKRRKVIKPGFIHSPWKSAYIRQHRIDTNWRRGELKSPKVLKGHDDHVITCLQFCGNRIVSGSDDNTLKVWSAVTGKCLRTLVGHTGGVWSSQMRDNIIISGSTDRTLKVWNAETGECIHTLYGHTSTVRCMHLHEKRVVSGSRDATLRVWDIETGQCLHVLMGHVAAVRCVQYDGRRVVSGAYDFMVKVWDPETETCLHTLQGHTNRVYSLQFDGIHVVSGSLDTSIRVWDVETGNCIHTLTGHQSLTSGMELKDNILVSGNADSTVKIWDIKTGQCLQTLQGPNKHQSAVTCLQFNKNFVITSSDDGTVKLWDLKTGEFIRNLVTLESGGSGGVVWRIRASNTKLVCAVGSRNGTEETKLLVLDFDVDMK
GPR151 ag: human GPR151 activation; Q8TDV0; PathHunter beta-arrestin GPR151 cells, luminescence; activation, % at 11.2 µM; 650,000 compounds, 1% hits; AID 1508602; in the data active = activation above about 4.9%;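 also: 0% = median of compound wells and 100% = cells with positive control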
MITF inh: human MITF inhibition, primary screen. AlphaScreen MITF homodimerization, bead proximity signal. inhibition, % at 2.6 µM. 650,000 compounds, 0.91% hits. AID 1259374; in the data active = inhibition above about 50%;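 also: 0% = vehicle wells with protein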
TEAD-YAP inh: TEAD-YAP interaction inhibition; inhibition, % at 9.12 µM; 640,000 compounds, 1.4% hits; AID 1259422; HEK-TIYL cells, TEAD-Gal4/YAP UAS-luciferase luminescence; in the data active = inhibition above about 32%;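 also: 0% = median of test compound wells and 100% = reference inhibitor wells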
Starred values were filed as active, the others as inactive.

SMILES	FBW7 activator	GPR151 ag	MITF inh	TEAD-YAP inh
COc1ccc(NC(=O)COc2ccc(C(C)C)cc2)c(OC)c1	2.1*	4	-8	4
COc1cc([C@@H]2c3cc4c(cc3[C@H](O)[C@H]3COC(=O)[C@H]23)OCO4)cc(OC)c1OC	0	4	4	43*
Cc1cc(C)nc(N2CCC(c3c[nH]c4ccccc34)CC2)n1	0	0	-3	4
Cc1ccsc1C(=O)Nc1nc2ccc(S(C)(=O)=O)cc2s1	0	-12	3	62*
CCC[C@@H]1NC(=O)[C@@H]2C[C@H](NC(=O)c3ccc(Cl)c(Cl)c3)CN2C1=O	0	-1	11	15
N#CC1=C(N)Oc2cc(N)ccc2C1C1CCCCC1 (stereo unspecified)	0	2	-2	46*
COc1ccc(C(=O)NCCOc2ccccc2OC)cc1OC	0	-2	-1	4
O=C(COc1ccc(Br)cc1Br)Nc1cccc(O)c1	0	3	2	69*
COc1ccc(-c2nc(CCn3c(C)nc4ccccc43)no2)cc1	0	2	-8	38*
Oc1ccc(/C=N/Nc2ccc(Cl)nn2)c(O)c1O	-1	-1	103*	5
COc1cccc(C2Oc3c(OC)cccc3C3CC(c4ccc(C)o4)=NN32)c1 (stereo unspecified)	0	-1	-1	38*
O=c1c2ccccc2cnn1-c1nc2ccccc2s1	0	-1	27	90*
CCCN(Cc1cc(OC)c(OC)cc1OC)CC1CC1	0	3	8	14
CCOC(=O)c1ccc(N=Cc2c(O)n(-c3cccc(OC)c3)c(=O)[nH]c2=O)cc1	0	1	-2	-4
O=C(CCSc1ccccc1)Nc1nc(-c2ccccn2)cs1	0	0	-3	31
O=C(N/N=C/c1ccc(O)c(O)c1O)c1ccccn1	-1	-3	108*	-42
O=C(NC1CCN(C(=O)Nc2ccccc2C(F)(F)F)CC1)c1cccc([N+](=O)[O-])c1	0	-2	-5	4
Cc1ccc(C(C[N+](=O)[O-])c2c[nH]c3ccccc23)o1 (stereo unspecified)	0	-1	0	54*
C=C(C)CNC(=O)c1ccc(-c2ccco2)nc1NCc1cccnc1	0	0	6	3
CN(C)c1ccc(/C=C/c2ccc3ccccc3n2)cc1	1	-10	-35	93*
CS(=O)(=O)Nc1ccc(C(=O)Nc2ccccc2C(=O)NCc2ccccc2)cc1	0	0	-2	-11
COc1cc(/C=C(\C#N)C(N)=S)ccc1O	0	0	9	9
CC1Cc2cc(S(=O)(=O)N(C)CC(=O)Nc3cccnc3)ccc2N1C(=O)C1CC1 (stereo unspecified)	0	-1	8	39*
O=S(=O)(c1ccc(Cl)cc1)N(Cc1ccco1)CC(O)Cn1c2ccccc2c2ccccc21 (stereo unspecified)	0	1	-13	-3
O=C(CN1C(=O)[C@@H]2CCCN2C(=O)c2ccccc21)Nc1ccccc1F	0	-1	4	8
SMILES	FBW7 activator	GPR151 ag	MITF inh	TEAD-YAP inh
Cc1ccc(Nc2nnc(SCC(=O)N3CCOCC3)s2)cc1	0	-2	4	-6
Oc1ccc(/C=C/c2nc3ccccc3s2)cc1	0	-10	13	73*
O=C(CNC(=O)c1cccc(F)c1)N/N=C/c1cc(Cl)ccc1O	0	2	-2	-5
COc1ccc(-c2nnc3n2N=C(c2cccc(OC)c2)CS3)cc1	0	-1	-11	4
COc1ccccc1N=c1scc(-c2ccc(OC)c(OC)c2)n1CCCO	0	1	11	42*
Cc1cc(C)nc(/N=C(\N)Nc2ccc(Oc3ccccc3)cc2)n1	0	0	3	32*
O=C(CN1C(=O)COc2ccccc21)NC1CCCCCCC1	0	0	-12	-27
COc1ccc(CNc2nc(Nc3ccc(N4CCOCC4)cc3)nc3nc[nH]c23)cc1	0	1	1	-16
CCOC(=O)c1cnc2ccc(OCC)cc2c1Nc1cccc(OC)c1	0	0	3	-1
N#C/C(=C\c1nn(CCO)c(N)c1C#N)c1ccco1	0	0	46	-5
CCOc1ccc(C(Nc2cc(C)ccn2)c2ccc3cccnc3c2O)cc1C (stereo unspecified)	0	0	8	86*
Cc1cccc(/C=N\NC(=O)c2ccc([N+](=O)[O-])cc2)c1O	-1	-1	-7	62*
CCOC(=O)c1c(NC(=O)c2cc(-c3cccs3)on2)sc(C)c1C	2.8*	1	-8	-2
c1ccc(-n2cnc3c(Nc4ccc(N5CCOCC5)cc4)nc(Nc4nccc5ccccc45)nc32)cc1	0	1	16	43*
COC(=O)C1=C(C)N(c2cccc(OC)c2)C(=O)C1	0	1	-18	3
CCOC(=O)c1ccc(NC(=O)/C(=C/c2cccc(Br)c2)NC(=O)c2ccco2)cc1	0	-1	-5	13
O=C(Nc1ccccc1C(=O)N/N=C/c1ccncc1)c1ccc([N+](=O)[O-])cc1	0	0	-1	41*
CCOc1cc(/C=C2/C(=O)ON=C2c2ccccc2)ccc1OC	0	-1	67*	4
O=C(Cn1nnc(-c2ccc(S(=O)(=O)N3CCCC3)cc2)n1)NCc1ccco1	0	1	3	42*
CC(=O)Nc1ccc(Nc2c3c(nc4ncnn24)CCC3)cc1	0	0	-14	-9
O=C(CSc1nc2ccsc2c(=O)n1CCc1ccccc1)NCCc1ccccc1	0	-1	7	5
CCOC(=O)c1[nH]c(C)c(C(=O)Nc2cc(C)ccc2C)c1C	0	0	2	40*
Cc1ccc(NC(=O)c2cc(-c3ccco3)on2)cc1C	0	-1	-2	-68
Cc1ccc(CN(C(=O)c2csnn2)C(C(=O)NC2CCCC2)c2ccncc2)cc1 (stereo unspecified)	0	0	22	1
CCc1ccc(N2C(=O)NC(=O)/C(=C\c3ccc(I)o3)C2=O)cc1	1	1	14	-1
SMILES	FBW7 activator	GPR151 ag	MITF inh	TEAD-YAP inh
Cc1cc(C)c(NC(=O)CC2Sc3ccccc3NC2=O)c(Cl)c1 (stereo unspecified)	0	1	8	37*
COCc1c(C(=O)N2CCCCC2C)c(=O)cc(C)n1CCCc1ccccc1 (stereo unspecified)	1	0	11	-60
CCOc1cc(C)c(S(=O)(=O)N2CC(C)OC(C)C2)cc1C (stereo unspecified)	0	1	13	-3
CCOc1ccc(C2C(C(=O)OC)=C(C)NC3=C2C(=O)CC(c2ccc(Cl)cc2)C3)cc1OC (stereo unspecified)	0	-2	3	-1
FC(F)(F)c1nc(Nc2ccc3ccccc3c2)sc1-c1cccc(Cl)c1	0	0	9	4
Nc1ccc2oc(-c3cccc(Br)c3)nc2c1	0	1	9	-42
O=C(c1ccccc1)c1cccc(N2C(=O)C3C4C=CC(C3C2=O)C2C(=O)N(c3cccc(C(=O)c5ccccc5)c3)C(=O)C42)c1 (stereo unspecified)	0	0	2	-3
CC(C)NC(=O)CN(c1ccc(Br)cc1)S(C)(=O)=O	1.9*	-1	3	16
O=C(NN=C1CCCCC1)c1n[nH]c2c1CCC2	0	-1	18	57*
CC(=O)N1CN(Cc2cccnc2)Cc2c1sc1c2CCCC1	0	0	-5	-4
